# Results reported in the antibiotic and cytotoxicity screens of Wong et al. (2023).
# The campaign covered roughly 39,000 compounds. About 3,300 (8.5%) were called active. The full list was thinned out, with actives kept by preference.
# Test system: HepG2
# Experiment: cytotoxicity call (relative viability < 0.9)
# Details: 10 µM
row,Compound,cytotoxicity call
1,C[C@H](CO)N1C[C@H](C)[C@@H](CN(C)S(=O)(=O)c2cn(C)cn2)Oc2c(NC(=O)Nc3ccc(F)cc3)cccc2C1=O,inactive
2,O=C(C[C@@H]1C[C@H]2c3cc(NC(=O)NC4CCCC4)ccc3O[C@H]2[C@H](CO)O1)NCc1ccc(-c2ccccc2)cc1,active
3,C[C@@H]1CN([C@@H](C)CO)C(=O)c2cccc(NS(=O)(=O)c3ccc(Cl)cc3)c2O[C@H]1CN(C)Cc1ccc(C(=O)Nc2ccccc2N)cc1,inactive
4,CO[C@H](CN(C)S(=O)(=O)c1cn(C)cn1)[C@H](C)CN(C(=O)Nc1ccc(C(F)(F)F)cc1)[C@H](C)CO,inactive
5,N=C(NO)NCC[C@H](N)C(=O)O,inactive
6,O=C(C[C@@H]1CC[C@H]2[C@@H](COC[C@@H](O)CN2C(=O)c2ccccn2)O1)NC1CCC1,inactive
7,C[C@@H]1CN([C@H](C)CO)C(=O)c2cc(NC(=O)NC3CCCCC3)ccc2O[C@H]1CN(C)Cc1ccc(-c2ccccc2)cc1,inactive
8,C[C@@H]1CCCCO[C@@H](CN(C)Cc2ccc(C(=O)Nc3ccccc3N)cc2)[C@@H](C)CN([C@H](C)CO)C(=O)c2cc(NC(=O)c3ccncc3)ccc2O1,inactive
9,O=c1c(O)c(-c2ccccc2)oc2cccc(O)c12,inactive
10,C[C@@H]1CCCCO[C@@H](CN(C)Cc2ccc(Cl)c(Cl)c2)[C@H](C)CN([C@@H](C)CO)C(=O)c2cc(NC(=O)NC3CCCCC3)ccc2O1,inactive
11,C[C@@H]1CN([C@H](C)CO)C(=O)Cc2cc(NC(=O)C3CC3)ccc2O[C@H]1CN(C)C(=O)Nc1ccccc1,inactive
12,C[C@@H]1CN([C@H](C)CO)C(=O)c2cc(NC(=O)Nc3cccc4ccccc34)ccc2O[C@@H](C)CCCCO[C@H]1CN(C)Cc1ccccc1,active
13,Nc1ncn([C@@H]2O[C@H](CO)[C@@H](O)[C@H]2O)c(=O)n1,active
14,N#C[C@H](N)c1ccc(Cl)cc1,inactive
15,C[C@@H]1CN([C@@H](C)CO)C(=O)c2cccc(NC(=O)c3nc4ccccc4s3)c2O[C@H]1CN(C)CC1CCCCC1,inactive
16,N[C@@H](Cc1ccc(O)c(O)c1)C(=O)O,inactive
17,C[C@@H]1CCCCO[C@@H](CN(C)C(=O)c2ccncc2)[C@H](C)CN([C@H](C)CO)C(=O)c2cc(NS(C)(=O)=O)ccc2O1,inactive
18,C[C@H]1CCCCO[C@H](CN(C)C(=O)Nc2ccccc2)[C@@H](C)CN([C@@H](C)CO)C(=O)c2cc(NC(=O)Nc3ccc(F)cc3)ccc2O1,active
19,C[C@@H]1CCCCO[C@@H](CN(C)C(=O)Nc2ccccc2)[C@H](C)CN([C@@H](C)CO)C(=O)c2cc(NC(=O)Cc3ccccc3)ccc2O1,inactive
20,C[C@H](CO)N1C[C@H](C)[C@H](CN(C)Cc2ccc(Cl)c(Cl)c2)Oc2ccc(NC(=O)Nc3ccc4c(c3)OCO4)cc2CC1=O,active
21,O=C(C[C@H]1CC[C@H](NS(=O)(=O)c2ccc(F)cc2)[C@@H](CO)O1)NCc1ccc(Cl)c(Cl)c1,inactive

row,Compound,cytotoxicity call
1,C[C@@H]1CN([C@H](C)CO)C(=O)Cc2cc(NC(=O)Nc3cccc4ccccc34)ccc2O[C@@H]1CN(C)S(=O)(=O)c1ccc(Cl)cc1,inactive
2,c1ccc2c(CSc3nc4ccccc4s3)cccc2c1,inactive
3,C[C@@H]1CCCCO[C@H](CN(C)C(=O)C2CCCCC2)[C@H](C)CN([C@H](C)CO)C(=O)c2cc(NS(=O)(=O)c3cccs3)ccc2O1,inactive
4,C[C@H](CO)N1C[C@H](C)[C@@H](CN(C)C(=O)Nc2ccc(C(F)(F)F)cc2)OCCCC[C@H](C)Oc2ccc(NC(=O)Cc3ccccc3)cc2C1=O,inactive
5,O=C1OCC=C[C@H]2O[C@@]34C=CCN(CCN5CCOCC5)C(=O)[C@H]3N(CCCCCCO)C(=O)[C@@H]4[C@@H]12,inactive
6,C[C@@H]1CCCCO[C@@H](CN(C)C)[C@H](C)CN([C@H](C)CO)C(=O)c2cc(NC(=O)Nc3ccc(C(F)(F)F)cc3)ccc2O1,inactive
7,COC(=O)C(Cc1ccccc1)NC(=O)C(N)CC(=O)O (configuration not stated),inactive
8,O=C1OC(c2cc(I)c(O)c(I)c2)(c2cc(I)c(O)c(I)c2)c2ccccc21,inactive
9,C[C@@H]1CCCCO[C@@H](CN(C)S(=O)(=O)c2ccccc2)[C@H](C)CN([C@H](C)CO)C(=O)c2cc(NC(=O)CCC(F)(F)F)ccc2O1,inactive
10,C[C@H]1CN([C@@H](C)CO)C(=O)Cc2cc(NS(=O)(=O)c3cccs3)ccc2O[C@H]1CN(C)Cc1ccc(Oc2ccccc2)cc1,inactive
11,C[C@H]1CCCCO[C@H](CN(C)C(=O)Nc2ccc(F)cc2)[C@@H](C)CN([C@@H](C)CO)C(=O)c2cc(NC(=O)Nc3ccc4c(c3)OCO4)ccc2O1,inactive
12,CCCOc1ccc(S(=O)(=O)NCC[C@@H]2CCCN2C)cc1-c1nc2c(CCC)nn(C)c2c(=O)[nH]1,inactive
13,C[C@H]1CN([C@@H](C)CO)C(=O)c2cc(NS(=O)(=O)c3cccs3)ccc2O[C@@H]1CN(C)S(=O)(=O)c1ccccc1,inactive
14,CNC(=O)CN(C#N)c1nc(C)cc(C)n1,inactive
15,O=C(Nc1ccc(-c2nc3cc(NC(=O)c4ccccc4Cl)ccc3o2)cc1)c1ccccc1Cl,active
16,O=C(C[C@H]1CC[C@@H](NC(=O)c2cnccn2)[C@H](CO)O1)NCc1ccccc1F,inactive
17,C[C@@H]1CN([C@H](C)CO)C(=O)c2cccc(NC(=O)c3nc4ccccc4s3)c2O[C@@H]1CN(C)S(=O)(=O)c1cn(C)cn1,inactive
18,C[C@@H]1CN([C@@H](C)CO)C(=O)Cc2cc(NC(=O)Nc3ccc(F)cc3)ccc2O[C@@H]1CN(C)Cc1ccc(-c2ccccc2)cc1,active
19,CC(N)(Cc1cccc(O)c1)C(=O)O (configuration not stated),inactive
20,C[C@@H]1CN([C@@H](C)CO)C(=O)c2cc(NC(=O)Cc3ccccc3)ccc2O[C@@H]1CN(C)Cc1ccc(-c2ccccc2)cc1,active
21,Cc1c[nH]c2ccccc12,inactive
